We go through 40 compounds from PubChem BioAssay (Tox21).

Records with an inconclusive call do not appear. Activity calls are given as the source filed them. Calls come from the whole dose curve; as a rule, active = well fitted cell-killing curve with a large enough effect in the repeat runs; inconclusive = weak or mixed curves, or effect the other way; inactive = flat fitted curve, though single readings scatter.
% is set by controls: 0 for no effect and ±100 for the full control effect.

The assay in a line: qHTS assay to identify small molecule agonists of the constitutive androstane receptor (CAR) signaling pathway - cell viability counter screen (AID 1224836). Note: nearly all actives have a fitted effect of over 45% in size. Particulars: HepG2-CYP2B6-hCAR viability, CellTiter-Fluor, 23 h, PK11195 added to every well; series mostly up to 92.4 µM. From the text:
U.S. Tox21 Program National Center for Advancing Translational Sciences [NCATS] NIH Chemical Genomics Center [NCGC] U.S. Environmental Protection Agency [EPA] National Institutes of Environmental Health Sciences [NIEHS] National Toxicology Program [NTP] U.S. Food and Drug Administration [FDA] Tox21 Assay Overview: The constitutive androstane receptor (CAR) is a nuclear receptor which regulates multiple drug metabolizing enzymes (DMEs) and transporters. Activating CAR will generally increase the transcription and subsequent translation of CYP2B6 and CYP3A4. These two DMEs represent about 50% of the drug metabolizing potential in the body. […] Recently, there have also been studies performed indicating CARs role in energy metabolism and cancer therapy. Therefore, inducing CARs activity could have a potential effect on diabetes and cancer. Identifying environmental toxins and compounds which modulate CAR, through the use of the Tox21 10K compound collection, will be an important step in determining the toxicity and potential therapeutic effects these factors will have on the human body. To differentiate true CAR agonists from cytotoxic substances, the assay is multiplexed with a cell viability assay.
Tox21 Assay Protocol Summary: A double-stable (hCAR and CYP2B6-2.2kb) transfected cell line, derived from human hepatoma (HepG2) cells, was utilized for the duration of the quantitative high-throughput screens. The HepG2-CYP2B6-hCAR cells were dispensed at 2500 cells/4 uL/well in 1536-well white solid bottom plates using a Multidrop Combi. After the assay plates were incubated at 37 C/5% CO2 for 4 hrs, 23 nL of compounds at 15 concentrations (from 5-48 columns) or positive control (from 1 to 4 columns) were transferred to the assay plates using a Pintool station. One uL of PK11195 (final concentration = 0.75 uM) was added, using a Flying Reagent Dispenser, inside each well. After a 23 hr incubation period at 37 C/5% CO2, 1 uL of CellTiter-Fluor reagent was added into each well of the assay plates using a Flying Reagent Dispenser. The fluorescence intensity in the plates was then measured using a ViewLux plate reader.
(In general: In qHTS, concentration-response curves come from the screen itself.)
In the case of `O=C(O)c1ccccc1-c1ccc(C(F)(F)F)cc1`, the compound was called inactive.

Take `CNc1ncnc2nc[nH]c12`: the compound was classed as inactive. The same measure, in the same setting: in the case of `O=C(O)C1CCC1` it was “inactive”. On the same count and under the same terms, in the case of `Cc1ccc(Nc2ccc(O)c3c2C(=O)c2ccccc2C3=O)cc1` it was “inactive”; in that of `CO`, “inactive”. Consider `CC(=O)c1ccc(C)cc1`, for which the call was inactive. Same read-out and setting: to `CCCCc1ccc(N)cc1` belongs “inactive”; to `CC1CCN(CCCC(=O)c2ccc(F)cc2)CC1`, “inactive”. The same measure, in the same setting: in the case of `CCCCOCC(C)OCC(C)O` (stereo not given) it was “inactive”; in that of `CCCOCC(C)OCC(C)O` (stereo not given), “inactive”; in that of `CC(C)N1C(=O)c2ccccc2C1=O`, “inactive”. Still for that read-out and setting: in the case of `CCC(=O)c1cccc(Cl)c1` it was “inactive”; in that of `O=C(O)Cc1cc(I)c(Oc2cc(I)c(O)c(I)c2)c(I)c1`, “inactive”. For `Cc1onc(-c2ccccc2)c1-c1ccc(S(N)(=O)=O)cc1`, the call was inactive. Still for that read-out and setting: to `CCN1CCN(c2cc3c(cc2F)c(=O)c(C(=O)O)cn3C2CC2)CC1` belongs “inactive”; to `Oc1ccc2c(c1)OC[C@@H](N1CCC(O)(c3ccc(F)cc3)CC1)[C@H]2O`, “inactive”; to `CCCOc1ccccc1-c1nc2n[nH]nc2c(=O)[nH]1`, “inactive”.

As to `Cc1ccc(N)cc1[N+](=O)[O-]`, the compound was called inactive.

For the compound `CC(C)(O)Cc1ccccc1`, the call was inactive. Same read-out and setting: to `C#CC(O)CCCCC` (stereo not given) belongs “inactive”; to `CC(C)c1ccc2oc3nc(N)c(C(=O)O)cc3c(=O)c2c1`, “inactive”; to `CC(C)=CCC/C(C)=C/C(=O)O`, “inactive”. Still for that read-out and setting: to `COC(=O)[C@H]1[C@H]2C[C@@H]3c4[nH]c5cc(OC)ccc5c4CCN3C[C@H]2C[C@@H](OC(=O)COc2ccc(OC)cc2)[C@@H]1OC` belongs “inactive”; to `O=C(O)c1cccc(C(=O)O)n1`, “inactive”; to `COc1cccc(OC)c1`, “inactive”. Still for that read-out and setting: to `O=C(O)c1ccccc1S` belongs “inactive”; to `CCCCCCCCCCC1CO1` (stereo not given), “inactive”. Consider `NCCNC(=O)c1ccc(Cl)cn1`, for which the outcome was inactive. Same read-out and setting: in the case of `CN(C)C(=O)Nc1ccccc1` it was “inactive”. As to `CCn1cc(C(=O)O)c(=O)c2cc(F)c(N3CCN(C)CC3)cc21`, the viability change, negative = cytotoxic is 2.39% [at 19 µM] (inactive).

As for `O=C(O)C(O)[C@H](O)[C@@H](O)[C@H](O)[C@H](O)CO` (stereo not given in full), the result was inactive. Still for that read-out and setting: in the case of `CC12CCC(CC1=O)C2(C)C` (stereo not given) it was “inactive”. For the compound `NCC[C@H](O)C(=O)N[C@@H]1C[C@H](N)[C@@H](O[C@H]2O[C@H](CN)[C@@H](O)[C@H](O)[C@H]2O)[C@H](O)[C@H]1O[C@H]1O[C@H](CO)[C@@H](O)[C@H](N)[C@H]1O`, the viability change, negative = cytotoxic is 2.17% [at 0.349 µM] (inactive). On to `NS(=O)(=O)c1cc(C2(O)NC(=O)c3ccccc32)ccc1Cl` (stereo not given), for which the result was inactive.

As for `CC(=O)O[C@H](CC(=O)[O-])C[N+](C)(C)C`, the compound was called inactive. Turning to `C=C(C)C(=O)NCCCN(C)C`, the result was inactive. Same read-out and setting: to `CCCCNc1ccccc1` belongs “inactive”; to `CCOC(=O)Cn1c(=O)sc2cccc(Cl)c21`, “inactive”.

Regarding `CCc1cc(S(=O)(=O)O)c2cc(C(C)C)cccc1-2`, the result was inactive.

On to `COc1cc(C)cc(O)c1`, for which the call was inactive.
